The full ranking holds about 24,000 sequences; the median of “enrichment r” is about 0.99, and the highest 2% start at about 3.7. Many of the other results were omitted from the sample, so the highest values are more common in it than they were.

The text below walks through data of publication PMC12136788.

T1: UNK ZnF1-3 (human, UniProt Q9C0B0 31-174)
T1 sequence: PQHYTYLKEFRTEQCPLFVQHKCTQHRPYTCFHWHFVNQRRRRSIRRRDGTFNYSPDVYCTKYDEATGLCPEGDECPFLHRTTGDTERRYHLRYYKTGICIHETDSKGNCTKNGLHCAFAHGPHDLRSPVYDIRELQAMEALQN

B1: chr5:64741823:64741824:+_ENSMUSG00000029174_ENSMUST00000119756|mus_mus|motif|central (ssRNA)
RNA: GGGAGUUCUACAGUCCGACGAUCAAUAAAUAUGUCAGACCCCACAGCUACAGGUCCCACACUAGCAAUAACAGGGAAUCGGAAAACUGUGAUUUCCUUAUGAAACAUUUACCUGUGACUUGAAAGGGUAAGCAAAAACCAUACCAACAGAGGAUUGAGCAUCA
B2: chr16:94664741:94664742:+_ENSMUSG00000040785_ENSMUST00000117648|mus_hu|mus_mus_mus_hu_False|1_98 (ssRNA)
RNA: GGGAGUUCUACAGUCCGACGAUCUGGUACUGAUCUUUGCAUUGGAUAUUCAGGAGAAAGGCUGGCCAAGGGUGUAUAUAUGCUGGUGUACUGGGGCAAACCUGGUAACACGUUUAUGUAUGCUGGCGGUGUCUGGGUGCCAAACAACAGAGGAUUGAGCAUCA
B3: chr1:44133529:44133530:+_ENSG00000066135_ENST00000372396|hu_mus|FALSE|FALSE (ssRNA)
RNA: GGGAGUUCUACAGUCCGACGAUCGAACUCGGCUGCUUCCGGUGUGGGCAGAGUGUGGUCAAUAACCAUGCUGUCCUUCCCAGCUUUCCAAAGUUUGUAGCGUUCCGGCUGGAACCUCCUCACGAACACGUCCAUGGAGAUCUUCAACAGAGGAUUGAGCAUCA
B4: chr10:75008345:75008346:-_ENSG00000213551_ENST00000372950|hu_hu|motif|central (ssRNA)
RNA: GGGAGUUCUACAGUCCGACGAUCCUAUAUCUUAGUCACACACCAGAGUUAAGCCAUCUGUCUUUGCUCAUUUUUCCCUCGGUGGACAACAUAAUAUGUUGGGAAGGGCUUUCCAGGAGGGCAUAACCGGGAGAUGAAUCUUACCAACAGAGGAUUGAGCAUCA
B5: chr1:225611761:225611762:-_ENSG00000143815_ENST00000272163|hu_mus|hu_hu_hu_mus_True|8_88 (ssRNA)
RNA: GGGAGUUCUACAGUCCGACGAUCCCAGGCCAUCGGCCUCUGACCACUUCACCAUCGACAAACUUCCUACUUGGCAUUUUCUAAAAUUAGUCUGGCCGCGCUCCGGCGGGAACUCCAGCCACUCCAGGGAGAAUAGUAGCAGCCCAACAGAGGAUUGAGCAUCA
B6: chr2:179515052:179515053:+_ENSMUSG00000000305_ENSMUST00000000314|mus_hu|FALSE|FALSE (ssRNA)
RNA: GGGAGUUCUACAGUCCGACGAUCGCUGUCCCAUGCAGUCACCGUGAACGCCACCUGCUCGGAGGGGACCUGCAGCUCCCGGGUGGCGAAGACUGUCCCAUCUGCCCCAACUUUGAAGUCCAUGCUGUUGGUCUCAUAUUGUGUCAACAGAGGAUUGAGCAUCA
B7: chr7:7676484:7676485:-_ENSG00000106399_ENST00000223129|hu_mus|FALSE|FALSE (ssRNA)
RNA: GGGAGUUCUACAGUCCGACGAUCAAGUAUCACUUUUAAAAAAAGUUUAUAAAAAGGCUUAGUUGUAAACUGUCAUAAUAGAUUUACAAAAAAAUAUAUAUAUAUAAAAGAACAAAUUAAAUAUUAGAAAUUAUAGGAGUCGCUCAACAGAGGAUUGAGCAUCA
B8: chr6:13577978:13577979:-_ENSMUSG00000042742_ENSMUST00000045235|mus_hu|FALSE|FALSE (ssRNA)
RNA: GGGAGUUCUACAGUCCGACGAUCAAAAAGAAUUAUCACCAAUUACAAAAAGUUCAGUAAAUAUUGGAUCAUCAGACAAAAAAGGAACAUAAAAUGACUUUCUGUAACAUCACAAUUUUAGUUAGAAAAAAGAAAAAGAUAAGUCAACAGAGGAUUGAGCAUCA
B9: chr11:99246628:99246629:-_ENSMUSG00000019761_ENSMUST00000103131|mus_mus|FALSE|FALSE (ssRNA)
RNA: GGGAGUUCUACAGUCCGACGAUCAUAGUUUGCAUCAGUAAGAAAGUUUAUUGAAAUUUAUUAGUAAAUGAGAAAUUAAUAAGUAAGUGAGAAAGUUUUCUUCUUUUUUCUCCACAAAAGAACACUUUCUGAUAGAUGAAAAGACAACAGAGGAUUGAGCAUCA
B10: chr19:15271055:15271056:-_ENSG00000074181_ENST00000263388|hu_mus|FALSE|FALSE (ssRNA)
RNA: GGGAGUUCUACAGUCCGACGAUCAUAUAUAUUUUGUAAAAAAUAAUAAUAAUAAUAAGUUUGUUUAAAUGAAUUUGUCUCUAUACAAAAUGUAAAAAAGAAAAAAAUAAUAACUCACUCUUGUCAGAGUGUGAGACAAUGAGACAACAGAGGAUUGAGCAUCA
B11: chr4:95690885:95690886:+_ENSMUSG00000028572_ENSMUST00000156910|mus_mus|mus_mus_mus_hu_False|8_78 (ssRNA)
RNA: GGGAGUUCUACAGUCCGACGAUCUUUAGAAAAUGUUAAAUACCAUGCUAAAAUAUUGUAAUUUUAAUAUUUUAUUUUACCAGAAGUCACAGGCAAGCAGACACUACAAGAAUAUAUGAAAAUGAAACAACAGUGUAUAACUGUCAACAGAGGAUUGAGCAUCA
B12: chr3:169711627:169711628:+_ENSG00000008952_ENST00000337002|hu_hu|motif|central (ssRNA)
RNA: GGGAGUUCUACAGUCCGACGAUCUAAAAACAUACCCUUACAUGGUCUUAAUUUUAUGAAUUUAAGUGUUGAGAAAUAUCGGAAUAAUAAGUAACAAUUAAAAUAAAAUGUUUUAUUUGUAAAUUAUGUACAGAAUACACUUUACAACAGAGGAUUGAGCAUCA
B13: 13037762_13037882_4555_3pUTR_ENSMUSG00000029571_ENSMUST00000031556|mouse|control|control (ssRNA)
RNA: GGGAGUUCUACAGUCCGACGAUCUAAAAGGUACUCCUAUUUUAAAAACAUAUGAAUGAAACUAUCUUCUAAAAUAAGACGCAAUGUGUUAACAACCAGUUGAUUUAAGCACUUUAAAAGGCAGAAUGGAAAAGUCGGCACACCCAACAGAGGAUUGAGCAUCA
B14: chr11:31834330:31834331:+_ENSMUSG00000020300_ENSMUST00000109412|mus_mus|FALSE|FALSE (ssRNA)
RNA: GGGAGUUCUACAGUCCGACGAUCAUAAAGUUCAGAGUAAUAGAUAAUCAUUGUUUAUGCCCUGUAAAGAAGUGGAACCAAAUCAUCUGUAAACACGCUUGUCACACAAUCACAAGUAAAUAUUAGCAGAAUAACAAUUUCUUACAACAGAGGAUUGAGCAUCA

The test addresses T1, UNK ZnF1-3. As to the kind of experiment: nsRBNS (natural sequence RNA bind-n-seq); RBNS binding buffer (assumed for nsRBNS): 25 mM Tris pH 7.5, 150 mM KCl, 3 mM MgCl2, 0.01% Triton X-100, 500 ug/ml BSA, 20 U/ml SUPERase-In, 4 C; UNK is unkempt and MSI1 is Musashi-1; names of the RNAs are library labels; protein concentration not given here; high values mean tight binding.
For B1, the binding signal stood at 1.44 enrichment R.
Consider B2, for which the binding signal was 0.999 enrichment R.
B3 had a binding signal of 0.602 enrichment R.
The molecule B4 came in with a binding signal of 1.77 enrichment R.
The value for B5 was 1.19 enrichment R; that for B6 was 0.755 enrichment R; that for B7 was 21.9 enrichment R.
In turn, B8 came in with a binding signal of 3.59 enrichment R.
The value for B9 was 19.7 enrichment R; that for B10 was 4.58 enrichment R; that for B11 was 1.97 enrichment R.
In turn, B12 had a binding signal of 5.94 enrichment R.
Molecule B13 displayed a binding signal of 1.37 enrichment R.
In turn, B14 registered a binding signal of 0.945 enrichment R.
